This note sets out measurements from PubChem BioAssay AID434970 (Sanford-Burnham Center for Chemical Genomics, 2010).

Molecules are shown by their SMILES. Hit rate of the full screen: of about 11,000 compounds, about 310 (2.8%) were called active. This is one part of a sample in which actives are shown more often than they occur. No stated cut-off is given here; in the data, active means activity change below about -85%; inactive means the rest.

The test has as its system intestinal alkaline phosphatase [Mus musculus]. Briefly: activators of mouse IAP, confirmation, biochemical, luminescence, single concentration (AID 434970). The conditions noted are these: purified mouse IAP, CDP-Star luminescence, 30 min, at 10 µM; activation factor: measured here: IAP activation factor, stronger effect = higher value; activity change, negative = activation: stronger effect = lower value.
In the case of `CCCCN1CCS(=O)(=O)N(Cc2ccccc2Br)CC(C(=O)OC)C1` (stereo not drawn), the activation factor was 0.992 and the activity change, negative = activation is 0.8% (inactive).

`O=C(NCc1ccc2c(c1)CCO2)Nc1cccc(C(F)(F)F)c1`: the activation factor is 2.44 and the activity change, negative = activation was -144% (active).

`COc1cccc(NC(=O)Nc2cc(NC(=O)Nc3cccc(OC)c3)c(C)nc2C)c1`: the activation factor was 1.65 and the activity change, negative = activation is -65.3% (inactive).

With `COc1cc(NC(=O)c2ccc(F)cc2)c(OC)cc1Cl`, the activation factor was determined as 0.929 and the activity change, negative = activation was 7.05% (inactive).

With `CN(C)CCCNC(=O)C[C@H]1C[C@H](C(=O)N2CCCCC2)[C@@]2(CCc3ccccc3)c3[nH]c4cc(-c5ccco5)ccc4c3CCN2C1=O`, the activation factor came out at 1.28 and the activity change, negative = activation was -28.4% (inactive).

For the compound `CC(=O)OC(C(=O)NC1CCCCC1)c1cccc(C)c1` (stereo not drawn), the activation factor amounted to 1.04 and the activity change, negative = activation was -4.4% (inactive).

As to `Clc1ccccc1CN(Cc1ccco1)Cc1nnnn1C1CCCC1`, the activation factor is 1.07 and the activity change, negative = activation was -7.45% (inactive).

As for `Cc1cc(C)cc(NC(=O)C2CCN(S(=O)(=O)c3ccc4c(c3)NC(=O)C(C)S4)CC2)c1` (stereo not drawn), the activation factor was determined as 1.96 and the activity change, negative = activation was -96% (active).

With `Cc1ccccc1C1C(C#N)=C2N=C(N)c3c(sc4c3CCCCC4)N2C2=C1C(=O)CCC2` (stereo not drawn), the activation factor amounted to 0.831 and the activity change, negative = activation is 16.9% (inactive).

As to `Fc1ccccc1Cn1nnc2c(NCc3ccccn3)ncnc21`, the activation factor was 0.966 and the activity change, negative = activation is 3.35% (inactive).

Regarding `Cc1ccc(NC(=O)C(=O)NNC(=O)c2ccccc2C)cc1Cl`, the activation factor came to 0.889 and the activity change, negative = activation was 11.1% (inactive).

With `CCn1ncc(C2=NOC(C(=O)Nc3ccc(C)cc3)C2)c1C` (stereo not drawn), the activation factor was 1.07 and the activity change, negative = activation was -7.35% (inactive).

`CC(=O)N1c2ccccc2C(C)(c2ccccc2)CC1(C)C` (stereo not drawn): the activation factor came to 0.98 and the activity change, negative = activation is 2% (inactive).

On to `CCOC(=O)c1sc(NC(=O)Nc2ccccc2Cl)cc1C`, for which the activation factor came to 1.89 and the activity change, negative = activation is -89.1% (inactive).

For the compound `COc1ccccc1C(CC(=O)Nc1ccc(C)c(C)c1)c1ccc(OC(C)C)cc1` (stereo not drawn), the activation factor turned out to be 2.06 and the activity change, negative = activation is -106% (active).

Consider `CCc1nnc(NC(=O)C2CCCN2C(=O)Nc2ccccc2OC)s1` (stereo not drawn), for which the activation factor turned out to be 1.12 and the activity change, negative = activation was -12.2% (inactive).

With `Cc1cccc(NC(=S)NC2CC3CCCC(C2)N3CC(C)C)c1` (stereo not drawn), the activation factor was 2.45 and the activity change, negative = activation was -145% (active).

For `C[C@H](CO)N1C[C@H](C)[C@H](CN(C)Cc2ccc(Oc3ccccc3)cc2)Oc2ccc(NC(=O)Nc3cccc4ccccc34)cc2CC1=O`, the activation factor is 2.03 and the activity change, negative = activation was -103% (active).

On to `CN(C)S(=O)(=O)Oc1cccc(C(=O)Nc2ccc(Cl)c(Cl)c2)c1`, for which the activation factor was found to be 0.948 and the activity change, negative = activation was 5.2% (inactive).

With `CCc1nc2sc3c(c2c(=O)n1N)CCC3`, the activation factor was 0.913 and the activity change, negative = activation is 8.65% (inactive).

`CC(C)CN(C(=O)COC(=O)Cn1cnc2ccccc2c1=O)C1CCS(=O)(=O)C1` (stereo not drawn): the activation factor turned out to be 0.927 and the activity change, negative = activation is 7.25% (inactive).

As for `N#CCc1ccc(NC(=O)Nc2cccc3ccccc23)cc1`, the activation factor stood at 1.89 and the activity change, negative = activation was -89.1% (inactive).

Regarding `O=C(NC1CCCC1)C(c1ccc(F)cc1)N(Cc1ccc(F)cc1)C(=O)c1ccn[nH]1` (stereo not drawn), the activation factor worked out at 2.05 and the activity change, negative = activation is -105% (active).

Turning to `O=C(O)Cn1c(SCc2cccc3ccccc23)nc2ccccc21`, the activation factor worked out at 1.09 and the activity change, negative = activation was -9.2% (inactive).
